# Key:
# Experiment in all cases: DAPPL (digital affinity profiling via proximity ligation, sequencing); 10 mM Tris-HCl pH 7.5, 50 mM NaCl, 1 mM DTT, 4% glycerol, room temperature, 30 min; GST-TFs on glutathione beads, 16-mer random dsDNA library, 0.1% formaldehyde crosslink after washing; high values mean tight binding
# Settings in all cases: protein: recombinant; tags: N-terminal GST; dsDNA, one strand shown
# FLI1 = biological target: T1, FLI1 (Homo sapiens, UniProt Q01543 1-452)
# T1 sequence: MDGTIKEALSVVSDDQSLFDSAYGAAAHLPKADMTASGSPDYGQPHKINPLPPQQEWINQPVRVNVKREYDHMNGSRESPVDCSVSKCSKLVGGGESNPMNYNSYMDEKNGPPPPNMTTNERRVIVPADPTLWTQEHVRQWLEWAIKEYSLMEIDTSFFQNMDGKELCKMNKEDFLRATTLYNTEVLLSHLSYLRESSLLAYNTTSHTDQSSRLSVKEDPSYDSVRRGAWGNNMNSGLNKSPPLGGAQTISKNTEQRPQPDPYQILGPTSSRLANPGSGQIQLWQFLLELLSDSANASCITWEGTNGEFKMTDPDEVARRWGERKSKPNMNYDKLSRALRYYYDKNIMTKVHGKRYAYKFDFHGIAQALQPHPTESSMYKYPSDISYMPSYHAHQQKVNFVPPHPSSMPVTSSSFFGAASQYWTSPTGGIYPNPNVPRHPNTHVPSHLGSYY
# How it was run: (§1)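 Pools of DNA-barcoded human transcription factors, expressed in yeast as GST fusions on glutathione beads and combined with a tag-only sample, were incubated with 200 nmole of a 16-mer random double-stranded DNA library. Incubation took 30 min at room temperature in Tris/NaCl/DTT/glycerol buffer and was followed by washing, 0.1% formaldehyde crosslinking, proximity ligation (BsaI/T4 ligase, 1 h, 37 °C), PCR amplification and sequencing on an Illumina NextSeq500. Binding signal is the ratio of a hexamer's read frequency for a factor to its frequency for the tag-only sample.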
# ELK1 = biological target: T2, ELK1 (Homo sapiens, UniProt P19419 1-428)
# T2 sequence: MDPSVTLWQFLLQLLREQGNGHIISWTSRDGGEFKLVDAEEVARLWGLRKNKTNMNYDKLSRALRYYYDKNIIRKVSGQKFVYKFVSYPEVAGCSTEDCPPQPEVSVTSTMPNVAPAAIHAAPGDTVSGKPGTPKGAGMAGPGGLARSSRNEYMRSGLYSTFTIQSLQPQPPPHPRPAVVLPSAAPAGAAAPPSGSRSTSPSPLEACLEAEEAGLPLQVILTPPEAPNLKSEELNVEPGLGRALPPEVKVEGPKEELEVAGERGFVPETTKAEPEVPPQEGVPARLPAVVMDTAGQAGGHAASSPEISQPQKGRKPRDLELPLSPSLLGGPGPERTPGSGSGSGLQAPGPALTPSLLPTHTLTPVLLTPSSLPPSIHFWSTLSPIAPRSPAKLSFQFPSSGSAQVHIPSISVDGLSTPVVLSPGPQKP
# How it was run: as §1
# GABPA = biological target: T3, GABPA (Homo sapiens, UniProt Q06546 1-454)
# T3 sequence: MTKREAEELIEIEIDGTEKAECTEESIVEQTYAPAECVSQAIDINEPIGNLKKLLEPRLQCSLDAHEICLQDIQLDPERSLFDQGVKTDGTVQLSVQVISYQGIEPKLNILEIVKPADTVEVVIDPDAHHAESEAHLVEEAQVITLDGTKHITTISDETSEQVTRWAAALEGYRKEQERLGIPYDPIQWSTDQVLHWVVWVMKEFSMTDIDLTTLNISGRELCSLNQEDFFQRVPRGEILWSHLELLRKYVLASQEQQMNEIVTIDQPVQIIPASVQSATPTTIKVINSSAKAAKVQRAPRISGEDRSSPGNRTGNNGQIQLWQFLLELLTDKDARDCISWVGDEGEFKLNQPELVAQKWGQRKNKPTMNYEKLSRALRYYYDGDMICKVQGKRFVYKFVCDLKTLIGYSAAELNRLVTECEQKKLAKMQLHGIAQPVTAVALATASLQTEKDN
# How it was run: as §1
# ERG = biological target: T4, ERG (Homo sapiens, UniProt P11308 1-479)
# T4 sequence: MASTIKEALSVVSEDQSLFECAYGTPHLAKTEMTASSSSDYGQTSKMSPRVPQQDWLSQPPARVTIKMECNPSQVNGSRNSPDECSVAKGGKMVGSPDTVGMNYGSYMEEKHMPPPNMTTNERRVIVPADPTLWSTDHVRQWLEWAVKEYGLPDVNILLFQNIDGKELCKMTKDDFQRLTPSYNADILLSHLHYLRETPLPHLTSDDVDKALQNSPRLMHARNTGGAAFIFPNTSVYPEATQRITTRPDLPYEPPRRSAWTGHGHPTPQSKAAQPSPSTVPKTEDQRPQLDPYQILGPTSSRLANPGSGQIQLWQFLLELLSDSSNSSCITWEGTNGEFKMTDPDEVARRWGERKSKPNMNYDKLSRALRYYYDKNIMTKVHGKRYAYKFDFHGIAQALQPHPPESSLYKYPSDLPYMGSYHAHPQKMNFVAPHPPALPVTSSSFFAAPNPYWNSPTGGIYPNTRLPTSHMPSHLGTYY
# How it was run: as §1
# ELF1 = ELF1 (Homo sapiens, UniProt P32519 1-619)
# Sequence of ELF1 (P32519 whole entry): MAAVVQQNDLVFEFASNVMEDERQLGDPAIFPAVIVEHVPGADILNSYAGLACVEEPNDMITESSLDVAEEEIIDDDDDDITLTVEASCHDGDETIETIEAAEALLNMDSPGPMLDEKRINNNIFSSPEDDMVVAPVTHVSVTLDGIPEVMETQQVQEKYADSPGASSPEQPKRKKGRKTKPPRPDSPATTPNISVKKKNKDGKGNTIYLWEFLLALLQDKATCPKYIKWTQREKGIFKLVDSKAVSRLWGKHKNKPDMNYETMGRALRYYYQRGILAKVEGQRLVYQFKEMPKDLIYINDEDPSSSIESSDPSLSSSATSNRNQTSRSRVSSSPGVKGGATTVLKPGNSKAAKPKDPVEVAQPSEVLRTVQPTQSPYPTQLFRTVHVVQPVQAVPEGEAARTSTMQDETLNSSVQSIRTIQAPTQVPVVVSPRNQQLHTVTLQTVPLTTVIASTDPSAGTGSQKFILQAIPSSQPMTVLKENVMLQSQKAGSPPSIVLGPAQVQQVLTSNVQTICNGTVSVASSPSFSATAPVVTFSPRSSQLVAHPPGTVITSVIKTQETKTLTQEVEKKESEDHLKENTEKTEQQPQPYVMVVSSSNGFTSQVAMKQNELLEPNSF
# How it was run: as §1
# EHF = biological target: T5, EHF (Homo sapiens, UniProt Q9NZC4 1-300)
# T5 sequence: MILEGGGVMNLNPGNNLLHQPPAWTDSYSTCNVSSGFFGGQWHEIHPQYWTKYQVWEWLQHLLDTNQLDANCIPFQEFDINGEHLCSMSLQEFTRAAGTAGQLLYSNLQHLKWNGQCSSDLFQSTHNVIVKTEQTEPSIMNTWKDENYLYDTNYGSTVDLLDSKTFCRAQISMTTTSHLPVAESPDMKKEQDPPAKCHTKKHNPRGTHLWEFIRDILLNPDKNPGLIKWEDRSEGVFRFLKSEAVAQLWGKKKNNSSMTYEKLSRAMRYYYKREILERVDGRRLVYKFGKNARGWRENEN
# How it was run: as §1
# SPI1 = SPI1 (Homo sapiens, UniProt P17947 1-270)
# How it was run: as §1
# SPIB = SPIB (Homo sapiens, UniProt Q01892 1-262)
# Sequence of SPIB (Q01892 whole entry): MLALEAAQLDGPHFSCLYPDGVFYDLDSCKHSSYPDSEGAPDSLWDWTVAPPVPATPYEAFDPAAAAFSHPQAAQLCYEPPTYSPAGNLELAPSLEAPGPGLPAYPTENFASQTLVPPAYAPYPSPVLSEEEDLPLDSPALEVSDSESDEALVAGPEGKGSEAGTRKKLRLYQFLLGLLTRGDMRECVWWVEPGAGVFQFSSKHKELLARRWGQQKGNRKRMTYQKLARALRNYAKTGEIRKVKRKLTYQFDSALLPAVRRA
# How it was run: as §1
# ELK3 = biological target: T6, ELK3 (Homo sapiens, UniProt P41970 1-407)
# T6 sequence: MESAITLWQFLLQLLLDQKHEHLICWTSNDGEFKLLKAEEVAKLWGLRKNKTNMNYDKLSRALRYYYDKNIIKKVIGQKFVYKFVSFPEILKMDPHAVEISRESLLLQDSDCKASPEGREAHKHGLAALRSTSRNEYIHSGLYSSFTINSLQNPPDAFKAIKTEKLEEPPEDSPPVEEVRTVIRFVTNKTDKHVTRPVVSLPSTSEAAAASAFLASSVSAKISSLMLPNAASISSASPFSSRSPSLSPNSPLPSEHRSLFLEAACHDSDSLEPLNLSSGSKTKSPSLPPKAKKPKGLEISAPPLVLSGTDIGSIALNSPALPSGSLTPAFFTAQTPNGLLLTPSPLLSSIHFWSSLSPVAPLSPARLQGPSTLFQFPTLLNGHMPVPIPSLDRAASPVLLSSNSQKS
# How it was run: as §1
sequence,measurement,setting,value
TGTTTG,binding signal,FLI1,"1.52 fold enrichment (6-mer frequency, TF over GST control)"
same,binding signal,ELK1,"1.31 fold enrichment (6-mer frequency, TF over GST control)"
same,binding signal,GABPA,"1.32 fold enrichment (6-mer frequency, TF over GST control)"
same,binding signal,ERG,"1.27 fold enrichment (6-mer frequency, TF over GST control)"
same,binding signal,ELF1,"1.22 fold enrichment (6-mer frequency, TF over GST control)"
same,binding signal,EHF,"1.31 fold enrichment (6-mer frequency, TF over GST control)"
same,binding signal,SPI1,"1.29 fold enrichment (6-mer frequency, TF over GST control)"
same,binding signal,SPIB,"1.42 fold enrichment (6-mer frequency, TF over GST control)"
same,binding signal,ELK3,"1.29 fold enrichment (6-mer frequency, TF over GST control)"

# Reference: PMC7862700, “An all-to-all approach to the identification of sequence-specific readers for epigenetic DNA modifications on cytosine”
